Several values for one entry are separate records, joined by “and”; a condition that tells them apart may be missing. Identical values can stand only once. Results filed as inconclusive are left out. Activity calls are given as the source filed them. Unless noted, the call rests on the fitted dose curve; in most records, active means well fitted curve in the direction sought with a large enough effect; inconclusive means small, poorly fitted or top-dose-only effect, or another doubt; inactive means no such curve, though single readings can be large; an effect the other way counts as inactive or inconclusive.
Columns and labels:
[1] = Cell Viability - BJ (AID 421; calls by dose curve;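 further: potency means the concentration at half of the fitted maximal effect; cells exposed to compound for 40 hours at 37 °C before readout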); details: BJ fibroblast viability, qHTS
In short: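 Luminescent ATP signal (CellTiter-Glo, 20 min at room temperature) served as the read-out of viable BJ cells after 40 hours of compound treatment. Responses were scaled between DMSO and 100 uM tamoxifen, and AC50 values were obtained by Hill modeling.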

[2] = Cell Viability - HepG2 (AID 433; calls by dose curve;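 further: potency means the concentration at half of the fitted maximal effect; potency for ATP loss meaning cytotoxicity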); details: qHTS
In short: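 HepG2 hepatocellular carcinoma cells (1500/well) were treated with compounds for 40 h at 37 °C in complete medium; intracellular ATP was read by CellTiter-Glo luminescence. Data were normalized to DMSO and 100 uM tamoxifen, and AC50 came from Hill fits.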

[3] = Cell Viability - MRC5 (AID 434; calls by dose curve;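 further: potency means the concentration at half of the fitted maximal effect; potency reflects cytotoxicity seen as loss of intracellular ATP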); details: MRC5 lung fibroblast viability, qHTS
In short: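 qHTS cytotoxicity in human lung fibroblast MRC5 cells; 40 hr treatment, 37 °C; cellular ATP by luciferase luminescence; DMSO = 0%, 100 uM tamoxifen = 100% inhibition; Hill-fit AC50.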

[4] = Cell Viability - SK-N-SH (AID 435; calls by dose curve;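 further: potency means the concentration at half of the fitted maximal effect; compound exposure lasted 40 h at 37 °C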); details: SK-N-SH neuroblastoma cell viability qHTS
In short: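 SK-N-SH human neuroblastoma cells (1500/well) were exposed to compounds in complete medium for 40 h at 37 °C, and intracellular ATP was then measured by CellTiter-Glo luminescence. AC50 was taken from Hill fits, normalized to DMSO and 100 uM tamoxifen.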

[5] = molecular target: Mitogen-activated protein kinase 10 (Mus musculus) (UniProt Q61831); experiment: JNK3 AlphaScreen Assay (AID 530; active means well fitted curve in either direction with a large enough effect, not every such curve was filed as active;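 further: kinase came from lysate of stimulated human HepG2 cells; signal reports phosphorylation of biotinylated GST-cJun 1-79 at Ser73 with 10 µM ATP; on the % scale 0 is the no-effect control and ±100 the full control effect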); details: JNK3 lysate, c-Jun phosphorylation; series mostly up to 57.1 µM
In short: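 Compound titrations were preincubated 15 minutes at room temperature with substrate, antibody and pre-activated JNK3-containing HepG2 lysate. Reactions were started with 10 uM ATP and stopped with EDTA-containing bead buffer for AlphaScreen detection.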

[6] = Cell Viability - N2a (AID 540); details: N2a mouse neuroblastoma cell viability; at 92.2 µM (top of the series);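 further: plate controls were DMSO alone for no effect and tamoxifen control for full effect; nearly all actives have a fitted effect of over 45% in size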
In short: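 Luminescent ATP signal (CellTiter-Glo, 20 min at room temperature) served as the viability read-out after N2a cells were treated with compounds for 40 hours at 37 °C. Concentration-response data were fitted to the Hill equation for AC50.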

[7] = Cell Viability - HUV-EC-C (AID 542); details: HUV-EC-C endothelial cell viability, qHTS; series mostly up to 92.2 µM; further: on the % scale 0 is the no-effect control and ±100 the full control effect; nearly all actives have a fitted effect of over 35% in size
In short: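 qHTS cytotoxicity: HUV-EC-C, 1000 cells/well, 5 hr settle, compound 40 hr 37 °C, CellTiter-Glo, luminescence. AC50 via Hill equation.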

[8] = Cell Viability - SH-SY5Y (AID 544); details: SH-SY5Y neuroblastoma cell viability; viability change, negative = cytotoxic: at 92.2 µM (top of the series); further: nearly all actives have a fitted effect of over 55% in size
In short: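 Luminescent ATP read-out (CellTiter-Glo) measures loss of viable SH-SY5Y neuroblastoma cells after 40 hr compound exposure at 37 °C. AC50 values derive from standard Hill modelling of qHTS concentration-response data.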

[9] = Cell Viability - Renal Proximal Tubule (AID 545); details: renal proximal tubule cells viability; at 91.7 µM (top of the series), primary cells of rat origin unless noted; further: nearly all actives have a fitted effect of over 40% in size
In short: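 Primary rat renal proximal tubule cells (1000/well) were treated with compounds for 40 hr at 37 °C in complete medium. Intracellular ATP was measured by CellTiter-Glo luminescence, and AC50 values came from Hill-equation fits of concentration-response data.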

[10] = Cell Viability - Mesenchymal (AID 546); details: mesenchymal cells viability, qHTS; series mostly up to 91.7 µM;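 further: cells exposed to compound for 40 hours before reading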
In short: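 AC50 values reflect the drop in intracellular ATP in a human kidney mesenchymal line derived from normal glomeruli. Treatment lasts 40 hr at 37 °C in complete medium, and the signal comes from CellTiter-Glo luminescence.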

[11] = Cellular Toxicity (caspase-3) Jurkat (AID 655); details: Jurkat caspase-3 activation, luminescence, DMSO = 0%, tamoxifen = 100%; at 92.2 µM (top of the series);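 further: cells exposed to compound for 16 h at 37 °C before reading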
In short: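 Jurkat cells (5000/well) in complete medium were treated with compounds for 16 hr at 37 °C, then Caspase-Glo 3/7 luminescence was read after 20 min at room temperature. Data normalized to DMSO (basal) and 100 uM tamoxifen (100%); AC50 from Hill fit.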

[12] = Cellular Toxicity (caspase-3) SHSY5Y (AID 657); details: SH-SY5Y caspase-3 activation, DMSO zero, 10 µM staurosporine = 100%; series mostly up to 91.7 µM;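 further: cells exposed to compound for 16 hours at 37 °C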
In short: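 SH-SY5Y human neuroblastoma cells (1500/well) were treated with compounds for 16 h at 37 °C, then Caspase-Glo 3/7 luminescence was read after 1 h at room temperature. Data normalized to DMSO and 10 uM staurosporine; AC50 from Hill fits.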

[13] = Cellular Toxicity (caspase-3) BJ (AID 658); details: BJ fibroblasts, luminescence, normalized: DMSO 0%, staurosporine 100%; series mostly up to 91.7 µM;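 further: cells exposed to compound for 16 hours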
In short: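 Readout: Caspase-Glo 3/7 luminescence increase in BJ cells after 16 hr treatment at 37 °C. Staurosporine and tamoxifen served as positive controls; AC50 values came from Hill modelling of data normalized to DMSO and 10 uM staurosporine.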

[14] = Cellular Toxicity (caspase-3) MRC-5 (AID 659); details: MRC-5 cells, luminescence, normalized: DMSO 0%, 10 µM staurosporine 100%; series mostly up to 91.7 µM
In short: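 Concentration-dependent caspase 3/7 activation is measured in human normal lung fibroblasts (MRC-5) following 16-hour treatment. AC50 values come from standard Hill-equation modeling of luminescence normalized to DMSO and 10 uM staurosporine.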

[15] = Cellular Toxicity (caspase-3) Mesangial (AID 660); details: mesangial cells, normalized: DMSO 0%, 100 µM tamoxifen 100%; series mostly up to 91.7 µM;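 further: combined caspase 3 and 7 activity read by Caspase-Glo luminescence; cells exposed to compound for 16 h before the caspase read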
In short: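 Mesangial cells, 1000/well, 5 h settle at 37 °C; compound 16 h, 37 °C; Caspase-Glo 3/7 reagent 20 min RT; luminescence. Norm.: DMSO = 0%, tamoxifen 100 uM = 100%. AC50, Hill fit.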

[16] = Cellular Toxicity (caspase-3) SK-N-SH (AID 661); details: SK-N-SH caspase-3 activation, qHTS, DMSO as zero, staurosporine as full; series mostly up to 91.7 µM;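 further: cells exposed to compound for 16 hours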
In short: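 Human neuroblastoma SK-N-SH, 1500 cells/well, 5 hr pre-incubation, then compound 16 hr, 37 °C. Caspase-Glo 3/7 reagent, 1 hr RT, luminescence. Norm. to DMSO/10 uM staurosporine; Hill-fit AC50.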

[17] = Cellular Toxicity (caspase-3) Renal Proximal Tubule (AID 667); details: renal proximal tubule cells; at 91.7 µM (top of the series), primary cells freshly taken from rat, solvent-only wells 0%, staurosporine 100% unless noted;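 further: cells exposed to compound for 16 hours at 37 °C before detection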
In short: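 Primary rat proximal tubule cells, 1000/well, 5 h plating at 37 °C, then compound 16 h at 37 °C. Caspase-Glo 3/7 reagent, 1 h RT, luminescence. Normalized to DMSO (basal) and 10 uM staurosporine (100%); Hill-fit AC50.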

[18] = qHTS Assay for Identification of Small Molecule Inducers of Hypoxia Response (AID 2120; active means well fitted curve in the direction sought with a large enough effect in the signal ratio, with a control signal flat, not every such curve was filed as active; the % refers to the signal ratio; further: 0% is about no effect); details: hypoxia response reporter cells, beta-lactamase ratio readout; series mostly up to 104 µM
In short: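 ME-180 HRE-bla cells plated in Opti-MEM/0.5% dialyzed FBS, rested 4-5 h, then dosed with compound titrations by pin tool. After 17 h at 37 degrees C, CCF4 dye loaded 2.5 h at RT; 460/530 nm ratio gave %Activity and AC50.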

[19] = qHTS assay for small molecule disruptors of the mitochondrial membrane potential - 5 hr assay (AID 651755; calls by dose curve; further: on the % scale 0 is the no-effect control and ±100 the full control effect; nearly all actives have a fitted effect of over 40% in size); details: JC-1-type ratio dye; series mostly up to 92.2 µM
In short: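 HepG2, 2,000 cells/well, overnight attach; cpd or DMSO 5 hr, 37C/5% CO2; Mito-MPS 30 min 37C; fluor 490/535 + 540/590 nm.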

[20] = molecular target: Peroxisome proliferator-activated receptor alpha (Homo sapiens) (UniProt Q07869); experiment: qHTS assay for small molecule agonists of the peroxisome proliferator-activated receptor alpha (PPARalpha) signaling pathway (AID 651778); details: PathHunter PPARalpha complementation, chemiluminescence, 6 h; active compounds read high; further: % of control where 0% means no effect
In short: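 Chemiluminescence from complemented enzyme reported PPARalpha activation in cells after 6 hr of compound treatment at 37 C. The detection reagent was incubated for 60 min at room temperature, and compounds were scored as agonists.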

Chain of Peroxisome proliferator-activated receptor alpha (Homo sapiens) (Q07869 whole entry, looked up): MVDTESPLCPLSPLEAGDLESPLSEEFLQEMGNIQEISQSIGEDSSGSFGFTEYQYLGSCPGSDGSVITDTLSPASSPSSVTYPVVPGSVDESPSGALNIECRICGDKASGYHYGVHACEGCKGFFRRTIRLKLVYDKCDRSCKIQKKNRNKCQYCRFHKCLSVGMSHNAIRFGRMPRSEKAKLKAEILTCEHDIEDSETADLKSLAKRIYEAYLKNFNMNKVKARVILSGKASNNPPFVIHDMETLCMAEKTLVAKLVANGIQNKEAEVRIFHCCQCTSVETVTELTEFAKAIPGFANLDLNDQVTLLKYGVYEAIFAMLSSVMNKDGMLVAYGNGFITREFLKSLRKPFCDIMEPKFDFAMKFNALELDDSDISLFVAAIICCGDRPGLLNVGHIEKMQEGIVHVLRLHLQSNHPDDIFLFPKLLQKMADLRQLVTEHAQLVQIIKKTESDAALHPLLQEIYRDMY

O=NN(c1ccccc1)c1ccccc1
inactive: Potency [1] > 92 µM | Potency [2] > 92 µM | Potency [3] > 92 µM | Potency [4] > 92 µM | outcome [5] | activity change, negative = cytotoxicity [6] 2.63% | Potency [7] | Potency [8] | activity change, negative = cytotoxicity [9] -4.13% | outcome [10] | caspase-3 activation [11] 3.48% | outcome [12] | outcome [13] | outcome [14] | outcome [15] | outcome [16] | caspase-3 activation [17] 1.42% | outcome [18] | Potency [19] | max response [20] 3.69% and -0.619%

Oc1ccc(Cl)cc1Cl
inactive: Potency [1] > 92 µM | Potency [2] > 92 µM | Potency [3] > 92 µM | Potency [4] > 92 µM | outcome [5] | activity change, negative = cytotoxicity [6] -5.05% | Potency [7] | Potency [8] | activity change, negative = cytotoxicity [9] -7.07% | outcome [10] | caspase-3 activation [11] 3.55% | outcome [12] | outcome [13] | outcome [14] | outcome [15] | outcome [16] | caspase-3 activation [17] -2.5% | outcome [18] | Potency [19] | max response [20] 1.17% and -0.592%

Clc1cccc(C(Cl)(Cl)Cl)n1
inactive: Potency [1] > 92 µM | Potency [2] > 92 µM | Potency [3] > 92 µM | Potency [4] > 92 µM | outcome [5] | activity change, negative = cytotoxicity [6] -3.54% | Potency [7] | Potency [8] | activity change, negative = cytotoxicity [9] -6.77% | outcome [10] | caspase-3 activation [11] -0.503% | outcome [12] | outcome [13] | outcome [14] | outcome [15] | outcome [16] | caspase-3 activation [17] 4.49% | outcome [18] | Potency [19] | max response [20] -0.105% and 0.0446%

Cc1ccc2ccccc2c1
inactive: Potency [1] > 92 µM | Potency [2] > 92 µM | Potency [3] > 92 µM | Potency [4] > 92 µM | outcome [5] | activity change, negative = cytotoxicity [6] -3.22% | Potency [7] | Potency [8] | activity change, negative = cytotoxicity [9] -15.4% | outcome [10] | caspase-3 activation [11] 1.17% | outcome [12] | outcome [13] | outcome [14] | outcome [15] | outcome [16] | caspase-3 activation [17] 18.4% | outcome [18] | Potency [19] | max response [20] -0.593%

CC(C)(C)OOC(C)(C)C
inactive: Potency [1] > 92 µM | Potency [2] > 92 µM | Potency [3] > 92 µM | Potency [4] > 92 µM | outcome [5] | activity change, negative = cytotoxicity [6] -8.54% | Potency [7] | Potency [8] | activity change, negative = cytotoxicity [9] -8.32% | outcome [10] | caspase-3 activation [11] 0.243% | outcome [12] | outcome [13] | outcome [14] | outcome [15] | outcome [16] | caspase-3 activation [17] 11.1% | outcome [18] | Potency [19] | max response [20] 0.694%

Source: PubChem BioAssay (NCATS)
